Activity calls are given as the source filed them. How the source made its calls: active means hit-call score of the fitted dose curve at least 0.9, where 1 is the maximum; inactive means score below 0.9.

What is called AC50 is the concentration at which the activity in the assay is half-maximal.

Read-out in test [1]: Human Leukocyte Antigen - DR isotype (HLADR), HLA-DRA (gene 3122)
Put plainly: BSK_BE3C_HLADR: BioMAP Diversity Plus: BE3C Assay for Human Leukocyte Antigen - DR isotype (HLADR) Biomarker Activity (AID 2283032). The settings on record: primary human bronchial epithelial cells; actives raise or lower the signal. The procedure, abridged:
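Cell-surface HLA-DR ELISA readout at 24 h after dosing in the BE3C primary human lung bronchial epithelial system; gain or loss of signal against DMSO, with parallel sulforhodamine B staining of total protein for overt cytotoxicity.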

Read-out in test [2]: Vascular cell adhesion molecule 1 (VCAM1), VCAM1 (gene 7412)
Put plainly: BSK_4H_VCAM1: BioMAP Diversity Plus: 4H Assay for Vascular cell adhesion molecule 1 (VCAM1) Biomarker Activity (AID 2283033).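 On outcome: cell-surface VCAM-1 protein measured by ELISA.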 The settings on record: primary human endothelial cells (HUVEC); actives raise or lower the signal. The procedure, abridged: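 VCAM-1 ELISA read 24 h after chemical dosing of HUVEC in the BioMAP 4H system, with gain or loss of signal fitted relative to DMSO. Parallel SRB staining (560 nm) checked overt cytotoxicity.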

Read-out in test [3]: Interferon-gamma inducible Protein 10 (IP10), CXCL10 (gene 3627)
Put plainly: BSK_BE3C_IP10: BioMAP Diversity Plus: BE3C Assay for Interferon-gamma inducible Protein 10 (IP10) Biomarker Activity (AID 2283034). The settings on record: primary human bronchial epithelial cells; actives raise or lower the signal. The procedure, abridged:
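IP-10 quantified by ELISA in human primary bronchial epithelial cell cultures at 24 hours post-dosing. Gain or loss of signal fitted relative to DMSO; parallel SRB staining assessed overt cytotoxicity.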

Read-out in test [4]: Monokine induced gamma interferon (MIG), CXCL9 (gene 4283)
Put plainly: BSK_BE3C_MIG: BioMAP Diversity Plus: BE3C Assay for Monokine induced gamma interferon (MIG) Biomarker Activity (AID 2283035). The following applies: primary human bronchial epithelial cells; actives raise or lower the signal. The procedure, abridged:
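Dose cells (human primary bronchial epithelial), incubate 24 h, quantify MIG by ELISA, then fit concentration–response in both directions relative to DMSO control.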

Read-out in test [5]: Transforming growth factor beta 1 (TGFb1), TGFB1 (gene 7040)
In words: BSK_BE3C_TGFb1: BioMAP Diversity Plus: BE3C Assay for Transforming growth factor beta 1 (TGFb1) Biomarker Activity (AID 2283036;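 on outcome: TGF-b1 protein level measured by ELISA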). The settings on record: primary human bronchial epithelial cells; actives raise or lower the signal. The procedure, abridged:
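ELISA readout of TGF-b1 from human lung bronchial epithelial primary cells, taken 24 h post-treatment. Gain or loss of signal fitted relative to DMSO baseline, with parallel SRB staining for overt cytotoxicity.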

Read-out in test [6]: Plasminogen activator inhibitor-1 (PAI1), SERPINE1 (gene 5054)
In words: BSK_BE3C_PAI1: BioMAP Diversity Plus: BE3C Assay for Plasminogen activator inhibitor-1 (PAI1) Biomarker Activity (AID 2283037). The following applies: primary human bronchial epithelial cells; actives raise or lower the signal. The procedure, abridged:
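PAI-1 was measured by ELISA in human primary bronchial epithelial cultures 24 h after chemical dosing, with cytotoxicity checked by SRB total-protein staining in parallel cultures. Activity was fitted in both directions relative to DMSO.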

Read-out in test [7]: urokinase plasminogen activator (uPA), PLAU (gene 5328)
Put plainly: BSK_BE3C_uPA: BioMAP Diversity Plus: BE3C Assay for urokinase plasminogen activator (uPA) Biomarker Activity (AID 2283038).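 On outcome: uPA protein level quantified by ELISA in cell cultures; uPA read one day after compound addition.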 The settings on record: primary human bronchial epithelial cells; actives raise or lower the signal. The procedure, abridged: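 ELISA read-out of uPA in human lung primary bronchial epithelial cultures, 24 h post-dosing. Gain or loss of signal fitted bidirectionally relative to DMSO baseline; cytotoxicity checked in parallel cultures via SRB total protein stain.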

Read-out in test [8]: Interleukin-6 (IL6), IL6 (gene 3569)
Put plainly: BSK_CASM3C_IL6: BioMAP Diversity Plus: CASM3C Assay for Interleukin-6 (IL6) Biomarker Activity for (AID 2283040). The following applies: primary human coronary artery smooth muscle cells; actives raise or lower the signal.

Read-out in test [9]: Tissue plasminogen activator (tPA), PLAT (gene 5327)
In words: BSK_BE3C_tPA: BioMAP Diversity Plus: BE3C Assay for Tissue plasminogen activator (tPA) Biomarker Activity (AID 2283041).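 On outcome: tPA level quantified by ELISA one day after compound addition.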 The settings on record: primary human bronchial epithelial cells; actives raise or lower the signal. The procedure, abridged: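 tPA measured by ELISA 24 h after dosing human primary bronchial epithelial cells (BE3C system). Changes in either direction were fitted against DMSO. Parallel cultures were stained with SRB to flag overt cytotoxicity.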

Read-out in test [10]: Interleukin-8 (IL8), CXCL8 (gene 3576)
In words: BSK_CASM3C_IL8: BioMAP Diversity Plus: CASM3C Assay for Interleukin-8 (IL8) Biomarker Activity (AID 2283042).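 Further: IL-8 protein level quantified by ELISA.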 The settings on record: primary human coronary artery smooth muscle cells; actives raise or lower the signal.

Read-out in test [11]: Human Leukocyte Antigen - DR isotype (HLADR), HLA-DRA (gene 3122)
In words: BSK_CASM3C_HLADR: BioMAP Diversity Plus: CASM3C Assay for Human Leukocyte Antigen - DR isotype (HLADR) Biomarker Activity (AID 2283043).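 Further: cell-surface HLA-DR protein level quantified by ELISA.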 The following applies: primary human coronary artery smooth muscle cells; actives raise or lower the signal.

Read-out in test [12]: Macrophage colony-stimulating factor (MCSF), CSF1 (gene 1435)
Put plainly: BSK_CASM3C_MCSF: BioMAP Diversity Plus: CASM3C Assay for Macrophage colony-stimulating factor (MCSF) Biomarker Activity (AID 2283044).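 Further: M-CSF protein amount quantified by ELISA after 24 h exposure.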 The settings on record: primary human coronary artery smooth muscle cells; actives raise or lower the signal.

Read-out in test [13]: Low-density lipoprotein receptor (LDLR), LDLR (gene 3949)
Put plainly: BSK_CASM3C_LDLR: BioMAP Diversity Plus: CASM3C Assay for Low-density lipoprotein receptor (LDLR) Biomarker Activity (AID 2283045).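 Further: LDLR protein level on the cell surface quantified by ELISA.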 The following applies: primary human coronary artery smooth muscle cells; actives raise or lower the signal.

Read-out in test [14]: Monocyte Chemoattractant Protein-1 (MCP1), CCL2 (gene 6347)
In words: BSK_CASM3C_MCP1: BioMAP Diversity Plus: CASM3C Assay for Monocyte Chemoattractant Protein-1 (MCP1) Biomarker Activity (AID 2283046).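 Further: MCP-1 level quantified by ELISA 24 h after dosing.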 The following applies: primary human coronary artery smooth muscle cells; actives raise or lower the signal.

Test [15] is described as follows: BSK_CASM3C_Proliferation: Cell Proliferation Assessment in the BioMAP Diversity Plus: CASM3C Assay (AID 2283047).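 Further: sulforhodamine B total protein stain as relative cell number at 560 nm; sub-confluent cells exposed 48 h before staining; fitted both ways against DMSO so gain or loss of cell number.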 The settings on record: primary human coronary artery smooth muscle cells.
Read-out in test [16]: Monokine induced gamma interferon (MIG), CXCL9 (gene 4283)
In words: BSK_CASM3C_MIG: BioMAP Diversity Plus: CASM3C Assay for Monokine induced gamma interferon (MIG) Biomarker Activity (AID 2283048).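 Further: MIG protein level measured by ELISA.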 The settings on record: primary human coronary artery smooth muscle cells; actives raise or lower the signal.

Read-out in test [17]: serum amyloid A (SAA), SAA1 (gene 6288)
Put plainly: BSK_CASM3C_SAA: BioMAP Diversity Plus: CASM3C Assay for serum amyloid A (SAA) Biomarker Activity (AID 2283049).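 Further: SAA protein level quantified by ELISA.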 The settings on record: primary human coronary artery smooth muscle cells; actives raise or lower the signal.

Test [18] in a line: BSK_CASM3C_SRB: Viability Assessment in the BioMAP Diversity Plus: CASM3C Assay (AID 2283050). The settings on record: primary human coronary artery smooth muscle cells.
Read-out in test [19]: Thrombomodulin, THBD (gene 7056)
In words: BSK_CASM3C_Thrombomodulin: BioMAP Diversity Plus: CASM3C Assay for Thrombomodulin Biomarker Activity (AID 2283051).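 Further: thrombomodulin protein level measured by ELISA 24 h after dosing.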 The following applies: primary human coronary artery smooth muscle cells; actives raise or lower the signal.

Read-out in test [20]: Urokinase-type plasminogen activator receptor (uPAR), PLAUR (gene 5329)
Put plainly: BSK_BE3C_uPAR: BioMAP Diversity Plus: BE3C Assay for Urokinase-type plasminogen activator receptor (uPAR) Biomarker Activity (AID 2283039).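 Further: cells exposed to compound for one day before measurement.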 The settings on record: primary human bronchial epithelial cells; actives raise or lower the signal. The procedure, abridged: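 uPAR levels were measured by ELISA after 24 h compound treatment of primary human bronchial epithelial cells, fitted in both directions relative to DMSO. Parallel SRB staining served as the cytotoxicity read-out.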

With `CCCCCCc1ccc(O)cc1O`, the AC50 in [1] is 29.5 µM (active); in test [2], 31.8 µM (active); in test [3], 32.2 µM (active); in test [4], 30.9 µM (active); in test [5], 24.6 µM (active); in test [6], 31.6 µM (active). Besides, the AC50 is 31.4 µM (active) in test [7]; 13.2 µM (active) in [9]; 11.9 µM (active) in test [13]; 32.6 µM (active) in [15]; 4.48 µM (active) in test [19]. Also, the result in test [8], in test [10], in [11], in test [12], in [14] and in test [16] was inactive. In addition, the outcome in test [17] and in [18] was inactive.

In the case of `Cc1c(-c2cccnc2)c2ccccc2n1CCCCC(=O)O`, the outcome in [1], in test [2], in test [3], in test [4], in [5] and in test [6] was inactive. The outcome in [7], in [8], in test [9], in [10], in test [12] and in [13] was inactive. Besides, the outcome in test [14], in test [15], in test [16], in test [17], in test [18] and in [19] was inactive. The AC50 in test [11] is 3.97 µM (active).

In the case of `COC(=O)c1c(Cl)c(Cl)c(C(=O)OC)c(Cl)c1Cl`, the outcome in test [1], in test [2], in [3], in test [4], in test [5] and in test [6] was inactive. Moreover, the result in test [7], in [8], in [9], in test [10], in [11] and in test [12] was inactive. The result in [13], in test [14], in test [15], in [16], in test [17] and in test [18] was inactive. For the same compound, the result in test [19] was inactive.

For the compound `O=c1n(CC2CO2)c(=O)n(CC2CO2)c(=O)n1CC1CO1` (stereo not drawn), the AC50 is 34.7 µM (active) in test [1], 23.4 µM (active) in [2], 15.3 µM (active) in [11] and 1.85 µM (active) in test [15]. The result in test [3], in test [4], in test [5], in test [7], in test [20] and in test [8] was inactive. In addition, the outcome in test [9], in test [10], in test [12], in [13], in [14] and in [16] was inactive. Also, the result in [17], in [18] and in [19] was inactive.

On to `CCn1nc(Cc2ccccc2)cc1C1CCN(C[C@H]2C[C@H](N(C)[C@@H](C(=O)O)C(C)C)C[C@@H]2c2cccc(F)c2)CC1`, for which the outcome in test [1], in [2], in test [3], in [4], in test [5] and in test [7] was inactive. Moreover, the outcome in test [20], in [8], in test [9], in [10], in [11] and in test [12] was inactive. Also, the result in [13], in test [14], in test [15], in test [16], in test [17] and in test [18] was inactive. Also, the result in test [19] was inactive.

Regarding `O=C1CCC(N2C(=O)c3ccccc3C2=O)C(=O)N1` (stereo not drawn), the result in test [1], in test [2], in test [3], in test [4], in test [5] and in [7] was inactive. Further, the result in test [20], in test [8], in test [9], in test [10], in test [11] and in [12] was inactive. Further, the outcome in [13], in test [14], in [15], in [16], in test [17] and in test [18] was inactive. Besides, the result in [19] was inactive.

Consider `CCCCCCCCCCCCCCCO`, for which the result in [1], in test [3], in test [4], in test [5], in test [6] and in test [7] was inactive. Besides, the outcome in test [8], in test [9], in test [10], in test [11], in [12] and in test [14] was inactive. The result in [16], in test [17], in test [18] and in test [19] was inactive. Also, the figures for the AC50 in test [2], in [13] and in test [15] were 37.5 µM (active), 31.9 µM (active) and 20 µM (active), respectively.

The values are drawn from PubChem BioAssay (EPA / NIEHS).
